Source: PubChem BioAssay (EPA / NIEHS)
Records with an inconclusive call do not appear. The source made the active and inactive calls. The calls were made as follows, unless noted: active = hit-call score of the fitted dose curve at least 0.9, where 1 is the maximum; inconclusive = response in the unintended direction; inactive = score below 0.9.

Experiments:
[1] = TOX21_p53_BLA_p2_viability: Viability Assessment in the Tox21 HCT-116 p53 Agonism Beta-lactamase Assay, Phase 2 (AID 2283591);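 also: actives lower the ATP signal meaning cytotoxicity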
How it was run: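 Cytotoxicity readout: CellTiter-Glo ATP luminescence, 30 min at room temperature, after the beta-lactamase read. Cells were HCT116 exposed 16 h at 37C to compounds pin-transferred at 217-fold dilution from DMSO stocks.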

[2] = biological target: Cellular tumor antigen p53 (Homo sapiens) (UniProt P04637); experiment: TOX21_p53_BLA_p2_ratio: Tox21 HCT-116 p53 Agonism Beta-lactamase Assay, Ratio, Phase 2 (AID 2283592)
How it was run: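 Readout: blue/green (460/530 nm) FRET emission ratio after 2 h CCF4-AM loading at room temperature, excitation 405 nm. HCT116 p53 bla cells, 16 h compound exposure at 37C, 5% CO2; agonist direction fitted against DMSO baseline.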

[3] = biological target: Cellular tumor antigen p53 (Homo sapiens) (UniProt P04637); experiment: TOX21_p53_BLA_p3_ratio: Tox21 HCT-116 p53 Agonism Beta-lactamase Assay, Ratio, Phase 3 (AID 2283596)
How it was run: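 Cells were seeded at 4000/well, rested 5 h at 37C, then dosed with DMSO compound solutions (217-fold dilution) for 16 h. CCF4-AM substrate was loaded for 2 h at room temperature, and the 460/530 nm emission ratio was fitted for gain of signal versus DMSO.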

[4] = TOX21_p53_BLA_p4_viability: Viability Assessment in the Tox21 HCT-116 p53 Agonism Beta-lactamase Assay, Phase 4 (AID 2283597);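 also: hits lower the luminescence signal meaning cytotoxicity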
How it was run: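 ATP content by CellTiter-Glo luminescence, 30 min RT, read after the beta-lactamase ratio step. Cells: HCT116, 4000/well, compound added after 5 h, exposure 16 h at 37C. Signal loss = reduced viability.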

[5] = TOX21_p53_BLA_p5_viability: Viability Assessment in the Tox21 HCT-116 p53 Agonism Beta-lactamase Assay, Phase 5 (AID 2283600)
How it was run: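 ATP luminescence (CellTiter-Glo, 30 min, RT) served as the viability read-out, with loss of signal indicating cytotoxicity. Compounds in DMSO were pinned at a 217-fold dilution onto 4000 cells/well and incubated 16 h, 37C.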

[6] = biological target: Cellular tumor antigen p53 (Homo sapiens) (UniProt P04637); experiment: TOX21_p53_BLA_p4_ratio: Tox21 HCT-116 p53 Agonism Beta-lactamase Assay, Ratio, Phase 4 (AID 2283601)
How it was run: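 Signal is the blue/green (460nm/530nm) ratio of cleaved versus uncleaved CCF4-AM substrate, read after 2 h substrate loading. Cells were HCT116 carrying the p53-responsive beta-lactamase reporter, dosed 16 h at 37C, 5% CO2; CellTiter-Glo measured in parallel.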

[7] = biological target: Cellular tumor antigen p53 (Homo sapiens) (UniProt P04637); experiment: TOX21_p53_BLA_p5_ratio: Tox21 HCT-116 p53 Agonism Beta-lactamase Assay, Ratio, Phase 5 (AID 2283599)
How it was run: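 Beta-lactamase reporter ratio (blue 460 nm over green 530 nm, 405 nm excitation) after 2 h CCF4-AM loading, in HCT-116 cells exposed 16 h at 37 C to compounds pinned at 217-fold dilution. Increases relative to DMSO baseline scored.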

PGR (gene 5241) = PGR (gene 5241) (UniProt P06401); experiment: TOX21_PR_BLA_Followup_Antagonist_ratio: Tox21 HEK293 Progesterone Receptor (PR) Antagonism Beta-lactamase Follow-Up Assay, Ratio (AID 2283934);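 also: PR-UAS-bla HEK293T cells stimulated with 1 nM R5020 agonist for 16 hr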
How it was run: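 Cells are plated, rested 6 hr, then dosed with test compound in DMSO and challenged with 1 nM promegestone. After 16 hr incubation, substrate loading for 2 h at room temperature precedes fluorescence reading; viability is measured in the same wells.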

[8] = TOX21_PR_BLA_Followup_Agonist_viability: Viability Assessment in the Tox21 HEK293 Progesterone Receptor (PR) Agonism Beta-lactamase Follow-Up Assay (AID 2283935);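 also: signal loss means lower viability so actives are cytotoxic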
How it was run: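 Cells were plated in medium with 2% charcoal-stripped FBS and rested 6 hr. Compounds in DMSO were then added for 16 hr at 37C, followed by the FRET substrate step and CellTiter-Glo luminescence after 30 min.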

[9] = TOX21_PR_BLA_Followup_Antagonist_viability: Viability Assessment in the Tox21 HEK293 Progesterone Receptor (PR) Antagonism Beta-lactamase Follow-Up Assay (AID 2283936);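 also: cells exposed to compound with R5020 agonist for 16 h; hits lower the luminescence signal meaning cytotoxicity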
How it was run: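 PR-UAS-bla HEK293T cells in medium with 2% charcoal-stripped FBS were treated with compounds plus R5020 for 16 hr at 37C. After the beta-lactamase read, CellTiter-Glo was added to the same wells and luminescence read after 30 min at room temperature.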

[10] = TOX21_PR_LUC_Followup_Agonist_viability: Viability Assessment in the Tox21 HEK293 Progesterone Receptor (PR) Agonism Luciferase Follow-Up Assay (AID 2283941);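 also: loss of signal means cytotoxicity so actives lower viability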
How it was run: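 Multiplexed viability endpoint of the PR agonist luciferase follow-up: HEK293-PR-A-luc cells treated 16 h at 37C, with viability scored as decrease in CellTiter-Glo ATP signal.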

[11] = CCTE_Harrill_HTTr_Viability_MCF7: CCTE's 6-hour Cell Viability Assessment for the High-Throughput Transcriptomics (HTTr) Platform, in MCF-7 cells cultured in DMEM + 10% fetal bovine serum, Harrill Lab (AID 2284010; active = hit-call score of the fitted dose curve at least 0.9, where 1 is the maximum; inactive = score below 0.9)
How it was run: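 Read-out is propidium iodide gain of signal by high-content imaging, reflecting membrane integrity loss. Measurements are taken 6 h after dosing, eight concentrations per chemical, with DMSO serving as baseline for bidirectional curve fitting.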

[12] = CCTE_Harrill_HTTr_Apoptosis_MCF7: CCTE's 6-hour Apoptosis Assessment for the High-Throughput Transcriptomics (HTTr) Platform, in MCF-7 cells cultured in DMEM + 10% fetal bovine serum, Harrill Lab (AID 2284011; active = hit-call score of the fitted dose curve at least 0.9, where 1 is the maximum; inactive = score below 0.9)
How it was run: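 Read-out: CellEvent Caspase 3/7 Green signal by high content imaging, gain-of-signal indicating apoptosis. MCF-7 cells, DMEM + 10% FBS, eight-point dilution series, 6 h exposure. Curves fitted bidirectionally relative to DMSO negative control.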

[13] = system: Brachyury (BRA) Protein Expression, Deisenroth Lab, TBXT (gene 6862); experiment: CCTE_Deisenroth_DEVTOX-GLR_legacy_Bra: (Legacy) CCTE's DevTox GLR-Endo Assay Evaluation of Brachyury (BRA) Protein Expression, Deisenroth Lab (AID 2284329; active = hit-call score of the fitted dose curve at least 0.9, where 1 is the maximum; inactive = score below 0.9)
How it was run: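 Percent Bra-positive cells, scored by high-content imaging against a threshold of 5x BMAD over the undifferentiated control median, with the 0.2% DMSO median subtracted. RUES2-GLR cultures were dosed twice at 24 h intervals across a 48 h differentiation, at 1 nM–200 uM in ten steps, with n=4 replicates.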

[14] = CCTE_Deisenroth_DEVTOX-GLR_legacy_CellCount: (Legacy) Viability Assessment in CCTE's DevTox GLR-Endo Assay, Deisenroth Lab (AID 2284331; active = hit-call score of the fitted dose curve at least 0.9, where 1 is the maximum; inactive = score below 0.9); details: actives raise or lower the signal
How it was run: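 Seed RUES2-GLR 24 h; differentiate 48 h, dosing at 0 and 24 h; fix, stain nuclei; image 5 fields/well; count nuclei. Conc. 1 nM - 200 uM, single technical replicate, n=4 experiments; bidirectional fit vs 0.2% DMSO.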

[15] = system: SRY-box transcription factor 17 (SOX17) Protein Expression, Deisenroth Lab, SOX17 (gene 64321); experiment: CCTE_Deisenroth_DEVTOX-GLR_legacy_Sox17: (Legacy) CCTE's DevTox GLR-Endo Assay Evaluation of SRY-box transcription factor 17 (SOX17) Protein Expression, Deisenroth Lab (AID 2284341; active = hit-call score of the fitted dose curve at least 0.9, where 1 is the maximum; inactive = score below 0.9); details: actives raise or lower the signal
How it was run: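 Using the RUES2-GLR line, compounds are tested as 10-point series during 48-h defined-media differentiation. Sox17 reporter fluorescence per cell determines positivity; endpoint is percentage positive, analysed bidirectionally versus DMSO baseline.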

[16] = system: SRY-box transcription factor 2 (SOX2) Protein Expression, Deisenroth Lab, SOX2 (gene 6657); experiment: CCTE_Deisenroth_DEVTOX-GLR_legacy_Sox2: (Legacy) CCTE's DevTox GLR-Endo Assay Evaluation of SRY-box transcription factor 2 (SOX2) Protein Expression, Deisenroth Lab (AID 2284346; active = hit-call score of the fitted dose curve at least 0.9, where 1 is the maximum; inactive = score below 0.9)
How it was run: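 Percent Sox2-positive cells was scored by high-content imaging of 5 fields per well. Positivity cutoff was 5x BMAD over the directed endoderm control, and the DMSO median was subtracted. Cells were RUES2-GLR, dosed twice at 24-h intervals over 48 h of differentiation (1 nM-200 uM).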

[17] = system: SRY-box transcription factor 2 (SOX2) Protein Expression, Deisenroth Lab, SOX2 (gene 6657); experiment: CCTE_Deisenroth_DEVTOX-GLR_Endo_SOX2: CCTE's DevTox GLR-Endo Assay Evaluation of SRY-box transcription factor 2 (SOX2) Protein Expression, Deisenroth Lab (AID 2284412)
How it was run: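 Endpoint is percent SOX2-positive cells (SOX2+ count/total cells) minus 0.2% DMSO control, from high-content imaging of fixed, nuclear-stained RUES2-GLR cells. Dosing twice at 24 h intervals over 48 h differentiation, 1 nM–200 uM in 10 points.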

[18] = system: SRY-box transcription factor 17 (SOX17) Protein Expression, Deisenroth Lab, SOX17 (gene 64321); experiment: CCTE_Deisenroth_DEVTOX-GLR_Endo_SOX17: CCTE's DevTox GLR-Endo Assay Evaluation of SRY-box transcription factor 17 (SOX17) Protein Expression, Deisenroth Lab (AID 2284413; active = hit-call score of the fitted dose curve at least 0.9, where 1 is the maximum; inactive = score below 0.9)
How it was run: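 RUES2-GLR human pluripotent cells were seeded 24 h, then differentiated toward endoderm for 48 h with two chemical exposures 24 h apart (10-point series, 1 nM - 200 uM). Nuclei-stained fixed cells were imaged; endpoint is percent change in SOX17+ cells versus 0.2% DMSO.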

[19] = CCTE_Deisenroth_DEVTOX-GLR_Endo_CellCount: Viability Assessment in CCTE's DevTox GLR-Endo Assay, Deisenroth Lab (AID 2284420; active = hit-call score of the fitted dose curve at least 0.9, where 1 is the maximum; inactive = score below 0.9)
How it was run: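 Nuclei counted by fluorescence microscopy as a surrogate for cell number, expressed as percent change relative to 0.2% DMSO control. Human RUES2-GLR cells, 48 h differentiation, dosed twice; 1 nM - 200 uM series.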

[20] = system: SRY-box transcription factor 17 (SOX17) Protein Expression, Deisenroth Lab, SOX17 (gene 64321); experiment: CCTE_Deisenroth_DEVTOX-GLR_Pluri_SOX17: CCTE's DevTox GLR-Pluri Assay Evaluation of SRY-box transcription factor 17 (SOX17) Protein Expression, Deisenroth Lab (AID 2284427)
How it was run: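 Readout: percent SOX17+ cells (SOX17+ count/cell count) by high-content imaging of an inducible fluorescent reporter, corrected for 0.2% DMSO solvent control. RUES2-GLR cells, 48 h differentiation, dosed twice at 24 h intervals, 1 nM - 200 uM.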

[21] = system: Brachyury (BRA) Protein Expression, Deisenroth Lab, TBXT (gene 6862); experiment: CCTE_Deisenroth_DEVTOX-GLR_Pluri_BRA: CCTE's DevTox GLR-Pluri Assay Evaluation of Brachyury (BRA) Protein Expression, Deisenroth Lab (AID 2284429)
How it was run: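 Percent BRA+ cells (BRA+ count over total cells) by high-content imaging of fixed RUES2-GLR cultures, corrected by 0.2% DMSO control. Cells received two doses over 48-hour differentiation, 1 nM–200 uM, n=4 experiments.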

[22] = CCTE_Deisenroth_DEVTOX-GLR_Pluri_CellCount: Viability Assessment in CCTE's DevTox GLR-Pluri Assay Evaluation of Total Cell Counts, Deisenroth Lab (AID 2284430; active = hit-call score of the fitted dose curve at least 0.9, where 1 is the maximum; inactive = score below 0.9)
How it was run: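 Cytotoxicity readout: fluorescent nuclei counts by high-content imaging, expressed as percent change relative to 0.2% DMSO. Human RUES2-GLR pluripotent line differentiated 48 h, dosed twice at 24-h intervals across 1 nM - 200 uM (10 points).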

Measured: AC50

Sequence of Cellular tumor antigen p53 (Homo sapiens) (P04637 whole entry, looked up): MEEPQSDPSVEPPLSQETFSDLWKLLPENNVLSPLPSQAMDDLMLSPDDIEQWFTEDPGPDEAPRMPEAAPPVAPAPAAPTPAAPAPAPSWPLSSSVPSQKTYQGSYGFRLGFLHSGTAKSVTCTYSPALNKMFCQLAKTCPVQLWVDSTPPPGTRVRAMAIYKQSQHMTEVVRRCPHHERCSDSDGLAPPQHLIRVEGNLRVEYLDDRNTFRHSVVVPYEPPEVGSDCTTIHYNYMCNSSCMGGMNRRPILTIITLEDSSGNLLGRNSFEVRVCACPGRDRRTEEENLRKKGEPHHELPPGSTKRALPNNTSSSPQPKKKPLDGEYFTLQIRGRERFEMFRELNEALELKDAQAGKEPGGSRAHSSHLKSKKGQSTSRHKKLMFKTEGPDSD
Sequence of PGR (gene 5241) (P06401 whole entry, looked up): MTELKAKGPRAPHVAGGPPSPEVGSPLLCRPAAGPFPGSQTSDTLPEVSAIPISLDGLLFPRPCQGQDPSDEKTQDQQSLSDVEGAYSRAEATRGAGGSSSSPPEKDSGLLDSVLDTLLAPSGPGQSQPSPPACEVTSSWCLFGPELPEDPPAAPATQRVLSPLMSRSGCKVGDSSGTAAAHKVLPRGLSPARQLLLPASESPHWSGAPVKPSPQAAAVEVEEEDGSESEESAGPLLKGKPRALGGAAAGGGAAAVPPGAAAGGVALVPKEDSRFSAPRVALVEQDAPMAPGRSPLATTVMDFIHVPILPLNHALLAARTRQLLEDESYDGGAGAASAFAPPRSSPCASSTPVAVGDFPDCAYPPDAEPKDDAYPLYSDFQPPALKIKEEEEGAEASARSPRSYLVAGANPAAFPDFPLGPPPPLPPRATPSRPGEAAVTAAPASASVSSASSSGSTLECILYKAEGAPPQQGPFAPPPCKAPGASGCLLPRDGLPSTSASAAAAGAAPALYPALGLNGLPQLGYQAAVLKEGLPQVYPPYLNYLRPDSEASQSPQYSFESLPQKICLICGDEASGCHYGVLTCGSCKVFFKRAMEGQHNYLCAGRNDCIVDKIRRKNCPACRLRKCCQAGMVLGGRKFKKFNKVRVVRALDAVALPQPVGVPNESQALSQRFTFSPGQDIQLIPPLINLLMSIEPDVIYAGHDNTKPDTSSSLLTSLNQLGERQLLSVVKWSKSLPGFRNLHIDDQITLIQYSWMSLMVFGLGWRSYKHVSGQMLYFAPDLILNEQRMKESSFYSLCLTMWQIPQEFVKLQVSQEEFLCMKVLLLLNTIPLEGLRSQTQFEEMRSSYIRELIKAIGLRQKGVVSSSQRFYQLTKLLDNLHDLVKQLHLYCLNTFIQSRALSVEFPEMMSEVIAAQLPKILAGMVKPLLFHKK

CC(C)(C)NCCNC(C)(C)C
inactive: [1] | [2] | [3] | [4] | [5] | [6]

Cc1cccc(C)c1NC(=O)C(C)N (centres undefined)
inactive: [1] | [2] | [3] | [4] | [7] | [6]

C[C@H]1[C@@H](OC(=O)CCC(=O)O)O[C@@H]2OC3(C)CC[C@H]4[C@H](C)CC[C@@H]1[C@@]24OO3
inactive: [1] | [2] | [3] | [4] | [7] | [5] | [6]

c1ccc2c(c1)CCc1ccccc1N2
inactive: PGR (gene 5241) | [8] | [9] | [10]

CC(CCc1ccccc1)NCC(O)c1ccc(O)c(C(N)=O)c1 (centres undefined)
inactive: [11] | [12]

CN1CCN2c3ccccc3Cc3ccccc3C2C1 (centres undefined)
active: [13] 52.7 µM | [14] 36.5 µM | [15] 34.3 µM | [16] 50.1 µM | [17] 89.7 µM | [18] 34.1 µM | [19] 36.4 µM | [20] 57 µM | [21] 100 µM | [22] 0.877 µM

O=C(O)[C@H](CC(=O)N1C[C@H]2CCCC[C@H]2C1)Cc1ccccc1
inactive: [1] | [2] | [3] | [7] | [6]

CC(C)c1ccccc1
inactive: [1] | [2] | [3] | [7] | [6]

CC(C)(CO)[C@@H](O)C(=O)NCCC(=O)NCCSSCCNC(=O)CCNC(=O)[C@H](O)C(C)(C)CO
inactive: [1] | [2] | [3] | [7] | [6]

Cc1cccc([N+](=O)[O-])c1C(=O)O
inactive: [1] | [2] | [3] | [7] | [6]

CN1CCC(=C2c3ccccc3C=Cc3ccccc32)CC1
active: [1] 39.3 µM | [2] 43.2 µM
inactive: [3] | [7] | [6]

O=C1OCCN1N=Cc1ccc([N+](=O)[O-])o1
inactive: [1] | [2] | [3] | [7] | [5] | [6] | [11] | [12]

CN(C)c1ccc(CCO)cc1
inactive: [1] | [2] | [3] | [7] | [6]

C=CC(=O)OCCOC(=O)CCC(=O)O
inactive: [1] | [2] | [3] | [7] | [6]

C/C=C/c1ccc(OCC)c(O)c1
inactive: [1] | [2] | [3] | [7] | [5] | [6]
